# The supplement of paper PMC10127200
# Structures can show the parent of a compound that is named as a salt.
# Tested on: 786-O
# Test: Euclidean distance of Cell Painting phenotypic profile (signed KS, 77 features) to DMSO centroid (dimensionless distance); 5 or 10 uM (library dependent); higher = stronger phenotypic change vs DMSO (phenoactivity)
# Conditions: 48 h
# Summary of the method: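 Phenoactivity is defined as the Euclidean distance from a compound profile to the median vehicle profile. Each profile comprised 77 Harmony features, scored as signed Kolmogorov-Smirnov statistics versus same-plate vehicle wells, then plate-position corrected, correlation-weighted and replicate-averaged at the top dose. Five cancer lines and one healthy fibroblast line were exposed to library compounds for 48 h at 10 or 5 uM (0.1% DMSO final).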
row,SMILES,Euclidean distance
1,CNC(=O)c1c(C)oc2cc(Oc3ncnc4cc(OC)c(OC)cc34)ccc12 [Fruquintinib],1.24
2,CCOC(=O)N[C@@H]1CC[C@@H]2[C@@H](C1)C[C@H]1C(=O)O[C@H](C)[C@H]1[C@H]2/C=C/c1ccc(-c2cccc(F)c2)cn1 [Vorapaxar],1.81
3,CC(C)(C)CC(C)(C)c1ccc(O)c(Cc2ccc(Cl)cc2Cl)c1 [Clofoctol],1.64
4,COc1ccc2cc1Oc1ccc(cc1)C[C@H]1c3cc(c(OC)cc3CCN1C)Oc1c(OC)c(OC)cc3c1[C@H](C2)N(C)CC3 [Tetrandrine],4.3
5,CNC(=O)c1cc(COc2nnc(Nc3ccc(Cl)cc3)c3ccoc23)ccn1 [Telatinib],1.21
6,CC(C)Oc1ccc(-c2nn([C@@H](C)c3oc4ccc(F)cc4c(=O)c3-c3cccc(F)c3)c3ncnc(N)c23)cc1F [umbralisib (TGR-1202)],1.11
7,C=CC(=O)N1CC/C(=C\c2ccc(F)c([N+](=O)[O-])c2)C(=O)/C(=C/c2ccc(F)c([N+](=O)[O-])c2)C1,6.18
8,NC(=O)c1nc(F)cnc1O [Favipiravir (T-705)],0.685
9,Cn1ccnc1S [Methimazole],1.71
10,CCCCCCCCCC(=O)N[C@@H](Cc1c[nH]c2ccccc12)C(=O)N[C@H](CC(N)=O)C(=O)N[C@@H](CC(=O)O)C(=O)N[C@@H]1C(=O)NCC(=O)N[C@@H](CCCN)C(=O)N[C@@H](CC(=O)O)C(=O)N[C@H](C)C(=O)N[C@@H](CC(=O)O)C(=O)NCC(=O)N[C@H](CO)C(=O)N[C@@H]([C@H](C)CC(=O)O)C(=O)N[C@@H](CC(=O)c2ccccc2N)C(=O)O[C@@H]1C [Daptomycin],1.06
11,COC(=O)CCc1ccc(OCC(O)CNC(C)C)cc1 (stereo not given) [Esmolol HCl],0.978
12,c1ccc(C2CN3CCSC3=N2)cc1 (stereo not given) [Tetramisole HCl],1.45
13,N#C[C@@H]1C[C@@H]2C[C@@H]2N1C(=O)[C@@H](N)C12CC3CC(CC(O)(C3)C1)C2 [Saxagliptin hydrate],0.976
14,CN(C(=O)c1ccc(F)cc1C(F)(F)F)C1CCN(c2nnc(-c3ccnn3C)c3ccccc23)CC1,1.45
15,COC(=O)C1=C(C#N)NC(C)=C(C(=O)OC(C)C)C1c1cccc([N+](=O)[O-])c1 (stereo not given) [Nilvadipine],1.2
16,CCC(NC(C)C)C(O)c1ccc(O)c(O)c1 (stereo not given) [Isoetharine Mesylate],0.478
17,CC12CCC(CC1)C(C)(C)O2 [Eucalyptol],0.884
18,Cc1nnc(C(=O)NC(C)(C)c2nc(C(=O)NCc3ccc(F)cc3)c(O)c(=O)n2C)o1 [Raltegravir (MK-0518)],1.17
19,Cc1c(OCC(F)(F)F)ccnc1C[S+]([O-])c1nc2ccccc2[nH]1 (stereo not given) [Lansoprazole],1.16
20,C[C@@H](O)[C@H]1C(=O)N2C(C(=O)O)=C(S[C@@H]3CN[C@H](C(=O)Nc4cccc(C(=O)O)c4)C3)[C@H](C)[C@H]12 [Ertapenem sodium],0.672

row,SMILES,Euclidean distance
1,C=CCc1ccc(O)c(-c2cc(CC=C)ccc2O)c1 [Magnolol],1.13
2,O=c1c(-c2ccc(O)cc2)coc2cc(O[C@@H]3O[C@H](CO)[C@@H](O)[C@H](O)[C@H]3O)ccc12 [Daidzin],0.57
3,Nc1[nH]cnc2ncnc1-2 [Adenine HCl],1.09
4,OCCOCCN1CCN(C2=Nc3ccccc3Sc3ccccc32)CC1 [Quetiapine],0.8
5,C=C(C)[C@@H]1CC=C(CO)CC1 [Perillyl alcohol],0.887
6,CC(C)n1c(/C=C/C(O)CC(O)CC(=O)O)c(-c2ccc(F)cc2)c2ccccc21 (stereo not given) [Fluvastatin Sodium],3.02
7,C=C1C(=O)O[C@@H]2/C=C(\C)CC/C=C(\C)CC[C@@H]12 [Costunolide],1.27
8,CCCCC1(COC(=O)CCC(=O)O)C(=O)N(c2ccccc2)N(c2ccccc2)C1=O [Suxibuzone],0.771
9,O=C(/C=C/C=C/c1ccc2c(c1)OCO2)N1CCCCC1 [Piperine],1.7
10,CC(C)C(=O)Nc1ccc([N+](=O)[O-])c(C(F)(F)F)c1 [Flutamide],0.873
11,CN[C@@H]1CCc2[nH]c3ccc(C(N)=O)cc3c2C1 [Frovatriptan Succinate],1.33
12,COc1ccc2cc3[n+](cc2c1OC)CCc1cc2c(cc1-3)OCO2 [Berberine chloride],1.19
13,CN1c2ccccc2C(=O)N2CCc3c([nH]c4ccccc34)C21 (stereo in doubt) [Evodiamine],2.67
14,CCN(CC)CCOc1ccc(C(=C(Cl)c2ccccc2)c2ccccc2)cc1 [Clomifene citrate],4.89
15,C[C@H](CCC(=O)O)[C@H]1CC[C@H]2[C@@H]3[C@@H](O)C[C@@H]4C[C@H](O)CC[C@]4(C)[C@H]3CC[C@]12C [Ursodiol],1.16
16,COc1ccc(CN(CCN(C)C)c2ccccn2)cc1 [Pyrilamine Maleate],0.832
17,Cc1ccccc1C(OCCN(C)C)c1ccccc1 (stereo not given) [Orphenadrine Hydrochloride],0.905
18,NCCCC(N)(C(=O)O)C(F)F (stereo not given) [Eflornithine hydrochloride hydrate],1.45
19,CCOC(=O)c1ncn2c1CN(C)C(=O)c1cc(F)ccc1-2 [Flumazenil],1.08
20,C[C@]12C=CC(=O)C=C1CC[C@H]1[C@@H]3C[C@@H](O)[C@](O)(C(=O)CO)[C@@]3(C)C[C@H](O)[C@@]12F [Triamcinolone],0.975
